We go through 13 compounds from PubChem BioAssay.

The structures appear in SMILES notation. A number with no mark means an inactive call. How the calls were made is not given here.

By inhibition is commonly meant the relative decrease from the control value, in per cent.

The target of the test is L-lactate dehydrogenase (Plasmodium falciparum (isolate CDC / Honduras)) (UniProt Q27743). Put plainly: PfLDH activity inhibition – cell lysate, 3D7 strain, counter-screen for P. falciparum growth inhibition project (AID 2304).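 Further: 0% = vehicle and 100% = reference inhibitor.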 Conditions: P. falciparum 3D7 crude extract, LDH APAD/NBT absorbance; at 2 µM; active compounds read high.
Chain of L-lactate dehydrogenase (Plasmodium falciparum (isolate CDC / Honduras)) (Q27743 whole entry, looked up): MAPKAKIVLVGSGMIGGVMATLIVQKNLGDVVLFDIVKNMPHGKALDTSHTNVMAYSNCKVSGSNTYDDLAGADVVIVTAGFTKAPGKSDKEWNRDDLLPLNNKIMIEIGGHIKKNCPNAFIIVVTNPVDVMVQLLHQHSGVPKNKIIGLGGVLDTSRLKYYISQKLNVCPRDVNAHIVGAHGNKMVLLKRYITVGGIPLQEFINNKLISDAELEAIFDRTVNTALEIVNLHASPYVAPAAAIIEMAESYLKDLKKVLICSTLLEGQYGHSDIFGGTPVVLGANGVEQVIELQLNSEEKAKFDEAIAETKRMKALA
As to `CN(C)CCCNCc1ccc(-c2ccc(C(F)(F)F)cc2)cc1`, the inhibition is -4%.

Consider `Fc1ccccc1COc1ccc(Nc2ncnc3ccc(-c4nnc(C(F)(F)F)o4)cc23)cc1Cl`, for which the inhibition was 4%.

As for `O=C(Nc1ccc([N+](=O)[O-])cc1)c1nn(-c2ccccc2)cc1N=Cc1cccc(O)c1`, the inhibition was -5%.

In the case of `Cc1cccc2[nH]c(-c3ccc(-c4ccc(NC(=O)N[C@@H]5C[C@H]5c5ccccc5)cc4)cc3)nc12`, the inhibition was -5%.

With `O=c1cc(NCCCCNCc2ccc(Br)c(Br)c2)[nH]c2ccccc12`, the inhibition was 2%.

Take `O=S1N=C(NCCCN(Cc2cccs2)c2ccccn2)C(NCc2ccccc2)=N1` (stereo not drawn): the inhibition was 0%.

For `COc1ccccc1NC(=O)NC1CCN(CCCCCNC(=O)/C=C/c2ccc(Cl)c(Cl)c2)CC1`, the inhibition is -1%.

For `CC(=O)Oc1cc(C)ccc1C1CCN(CCCCNC(=O)c2ccc(-c3ccc(C(F)(F)F)cc3)cc2)CC1`, the inhibition is -7%.

Take `O=c1cc(NCCCNCc2csc(Br)c2Sc2ccc(Cl)cc2)[nH]c2ccccc12`: the inhibition is 7%.

For `Cc1cccc2[nH]c(-c3ccc(-c4cccc(NC(=O)Nc5ccsc5)c4)s3)nc12`, the inhibition is -3%.

As for `CCCCCCP(=O)(COc1ccc(CCN(CC(O)COc2cccc3[nH]c(C(N)=O)cc23)CC(O)COc2cccc3[nH]c(C(N)=O)cc23)cc1)OCCCC` (stereo not drawn), the inhibition is 3%.

With `COc1ccc(-c2csc3ncnc(Cl)c23)cc1`, the inhibition is 5%.

As to `C[C@H](Cc1ccc(Oc2ccc(C[C@@H](C)NC[C@H](O)c3cccc(Cl)c3)cc2)cc1)NC[C@H](O)c1cccc(Cl)c1`, the inhibition is -3%.
